The values that follow come from PubChem BioAssay (EPA / NIEHS).

Molecules are shown by their SMILES. The source made the active and inactive calls. How the source made its calls: active means hit-call score of the fitted dose curve at least 0.9, where 1 is the maximum; inactive means score below 0.9.

Read-out in the test: Alkaline Phosphatase, Placental (ALPP) gene, ALPP (gene 250)
Description: LTEA_HepaRG_ALPP: Life Technologies and Expression Analysis (LTEA) Assay for Alkaline Phosphatase, Placental (ALPP) gene using HepaRG (AID 2283468).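 On AC50: differentiated human HepaRG liver cells in serum-free induction medium.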 Particulars: mRNA level, 48 h; actives raise or lower the signal. In short, it runs like this:
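ALPP transcript level, measured by qRT-PCR and normalized to three housekeeping genes (ACTB, GAPDH, POLR2A), after 48 h dosing of differentiated HepaRG in serum-free induction medium. Top concentration 100 uM with half-log dilutions (8 points, 0.5% DMSO, duplicates); bidirectional fitting relative to DMSO.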
For `CCOC(=O)c1ccc(O)cc1`, the molecule was classed as inactive.
Still for that read-out and setting: the entry for `CCCN(CCC)c1c([N+](=O)[O-])cc(C(F)(F)F)c(N)c1[N+](=O)[O-]` is “inactive”; for `O=C(c1ccccc1)C1CCCCC1` it is “inactive”.
Usually AC50 stands for the midpoint of the concentration-response curve, whichever way the signal moves. As to `C=CCOC(Cn1ccnc1)c1ccc(Cl)cc1Cl` (configuration not stated), the AC50 was 50 µM (active).
For the molecule `CC(C)CCCCCCc1ccc(O)cc1`, the result was inactive.
The same measure, in the same setting: as for `COCCO`, the entry is “inactive”; as for `N[C@@H](Cc1cc(I)c(Oc2ccc(O)c(I)c2)c(I)c1)C(=O)O`, “inactive”; as for `COc1c(Cl)ccc(Cl)c1C(=O)O`, “inactive”.
For `CCC(C)OC(=O)N1CCCCC1CCO` (configuration not stated), the molecule was classed as inactive.
The same measure, in the same setting: as for `CC(C)(C)[C@@H](O)[C@@H](Cc1ccc(Cl)cc1)n1cncn1`, the entry is “inactive”.
Still for that read-out and setting: as for `O=C(O)C1(C(=O)Nc2ccc(Cl)cc2Cl)CC1`, the entry is “inactive”; as for `OB(O)O`, “inactive”.
As to `CC(=O)[C@H]1CC[C@H]2[C@@H]3CCC4=CC(=O)CC[C@]4(C)[C@H]3CC[C@]12C`, the AC50 is 30 µM (active).
As to `CCCCC(CC)CN1C(=O)C2C3C=CC(C3)C2C1=O` (configuration not stated), the AC50 was 65.4 µM (active).
As to `CCN(Cc1c(F)cccc1Cl)c1c([N+](=O)[O-])cc(C(F)(F)F)cc1[N+](=O)[O-]`, the result was inactive.
Still for that read-out and setting: as for `C[C@]12C[C@H](O)[C@H]3[C@@H](CCC4=CC(=O)CC[C@@]43C)[C@@H]1CC[C@@H]2C(=O)CO`, the entry is “inactive”; as for `C#CCOC(=O)[C@@H](C)Oc1ccc(Oc2ncc(Cl)cc2F)cc1`, “inactive”.
Take `Cc1nn(C)c(Oc2ccccc2)c1C=NOCc1ccc(C(=O)OC(C)(C)C)cc1`: the AC50 is 0.903 µM (active).
On to `CCOC(=O)C(C)Oc1ccc(Oc2nc3ccc(Cl)cc3o2)cc1` (configuration not stated), for which the molecule was classed as inactive.
`CCOC(=O)COc1cc(-n2ncc(C(F)(F)F)c(C)c2=O)c(F)cc1Cl`: the molecule was called inactive.
On the same count and under the same terms, the entry for `Oc1ccc(C(c2ccc(O)cc2)C(Cl)(Cl)Cl)cc1` is “inactive”; for `c1ccc(Nc2ccccc2)cc1` it is “inactive”; for `CCCOC(=O)c1ccc(C(=O)OCCC)nc1` it is “inactive”.
For `CCCCC(CC)COC(=O)c1ccccc1C(=O)O` (configuration not stated), the call was inactive.
On the same count and under the same terms, the entry for `CCSC(=O)N(CC(C)C)CC(C)C` is “inactive”; for `CCCCOC(=O)C(C)Oc1ccc(Oc2ccc(C(F)(F)F)cn2)cc1` (configuration not stated) it is “inactive”.
Take `CCOC(=O)C(C)Oc1ccc(Oc2cnc3cc(Cl)ccc3n2)cc1` (configuration not stated): the outcome was inactive.
